Screens: PubChem BioAssay, several laboratories
NadD inh = inhibitors of Staphylococcus aureus NadD; purified NadD enzyme, colorimetric absorbance read-out; AID 602399; 360,000 tested, 0.78% active; inhibition, % at 20 µM; in the data active = inhibition above about 26%
ATG4B inhibitor = blocks human ATG4B protease cleavage of LC3 substrate; Q9Y4P1; ATG4B cleavage of LC3-PLA2, NBD-HPC fluorescence, 1 h; inhibition, % at 8.33 µM; 340,000 tested, 0.51% active; AID 504462; in the data active = inhibition above about 40%
Target sequence (Q9Y4P1 whole entry, looked up): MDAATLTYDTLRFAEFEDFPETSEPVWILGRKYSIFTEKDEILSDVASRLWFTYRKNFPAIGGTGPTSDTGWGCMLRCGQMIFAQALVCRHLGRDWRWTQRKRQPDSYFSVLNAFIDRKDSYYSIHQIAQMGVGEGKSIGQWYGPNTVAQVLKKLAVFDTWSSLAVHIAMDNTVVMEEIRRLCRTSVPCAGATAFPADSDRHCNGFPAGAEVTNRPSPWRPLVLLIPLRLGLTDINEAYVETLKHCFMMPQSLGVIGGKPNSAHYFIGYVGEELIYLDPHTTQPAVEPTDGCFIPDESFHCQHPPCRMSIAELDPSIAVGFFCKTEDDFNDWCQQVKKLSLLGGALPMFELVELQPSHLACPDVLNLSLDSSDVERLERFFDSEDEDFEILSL
Mot1-301 SUMO = inhibitors of SUMOylation pathway: yeast Mot1-301 growth rescue; AID 2716; S. cerevisiae Mot1-301 growth rescue, ATP luminescence, 38.5C; percent above DMSO median, 100 means doubled; 320,000 tested, 1% active; growth rescue, % at 18.8 µM;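 active = every valid replicate shows activation above 250% relative to neutral control wells; inactive = the rest, any valid replicate at or below 250%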;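 also: OY570 slx delta 5 strain wells were the positive control but not used for scaling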
Calb FLC = C. albicans growth modulation with fluconazole. C. albicans CaCi-2 (fluconazole-resistant clinical isolate) + fluconazole, Alamar Blue growth, 48 h. growth inhibition, % (concentration not given with the values). 300,000 tested, 0.57% active;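 active = growth inhibition above about 58% in most replicates, limit read from the data, passing the limit was not always enough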;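 also: all wells also contain fluconazole at 8 µg/ml as a sub-toxic cotreatment; 0% = median of DMSO wells and 100% = median of geldanamycin control wells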
FAS-TE inh = inhibitors of human fatty acid synthase thioesterase domain. recombinant FAS-TE, OMFH fluorogenic substrate, fluorescence endpoint. inhibition, % at 15 µM. 360,000 tested, 0.67% active. AID 602261;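 active = compounds whose normalised, plate-corrected inhibition of enzyme fluorescence in the single-dose primary screen is 50% or more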;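 also: 0% = DMSO with enzyme and 100% = substrate without enzyme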
Numbers without * were called inactive. Sampled rows, rich in hits. Any-hit rate of the full collection: about 3.1%.

Screening CCN1C(=O)[C@@H]2[C@@H]3CN(S(=O)(=O)c4ccc(C)cc4)[C@@H](c4cccc5ccccc45)[C@@H]3C(=O)C[C@@H]2C1=O returned NadD inh 6.5 and FAS-TE inh -7.2.
For COc1cc(F)cc(-c2ccc3c(c2)c(-c2cccs2)c(-c2cc(OC)cc(OC)c2)n3C)c1 the results were NadD inh 16.0, ATG4B inhibitor 1.8, Mot1-301 SUMO 7.2 and FAS-TE inh 24.8.
For Oc1ccc(CN2CCCCC2)c2cccnc12 the results were NadD inh 2.9, ATG4B inhibitor 5.3, Mot1-301 SUMO 13.1, Calb FLC 103.0* and FAS-TE inh -4.7.
COc1cccc(C(C(=O)NC2CCCC2)N(C(=O)c2ccco2)c2ccc(-n3cnnn3)c(C)c2)c1OC (configuration not stated) was read as NadD inh 5.9, ATG4B inhibitor -4.4, Mot1-301 SUMO 14.5, Calb FLC 92.0* and FAS-TE inh 4.3.
For O=S(=O)(Nc1cccc2ncccc12)c1cccs1 the results were NadD inh -1.7, ATG4B inhibitor 4.9, Mot1-301 SUMO 18.9, Calb FLC 94.8* and FAS-TE inh 0.0.
Screening COc1ccc(NC(=O)c2ccc3c(c2)NC(=O)CS3)cc1S(=O)(=O)Nc1ccc(Br)cc1 returned NadD inh -0.2, ATG4B inhibitor -12.3, Mot1-301 SUMO -14.1, Calb FLC 6.6 and FAS-TE inh 7.1.
Cc1cccc(NC(=O)CSc2nc3ccc(N4C(=O)c5ccccc5C4=O)cc3s2)c1C was read as NadD inh 12.6, ATG4B inhibitor 2.6, Mot1-301 SUMO -12.2, Calb FLC -0.7 and FAS-TE inh 0.0.
For COc1cc(C2Nc3cccc4cccc(c34)N2)cc(OC)c1OC(C)=O the results were NadD inh 43.4*, ATG4B inhibitor -6.4, Mot1-301 SUMO -11.7, Calb FLC -7.8 and FAS-TE inh 11.8.
Screening O=[N+]([O-])c1cccc(C=Nc2cccc3ccccc23)c1O returned NadD inh 2.5, ATG4B inhibitor 6.4, Mot1-301 SUMO -0.4, Calb FLC 100.9* and FAS-TE inh -3.2.
For COCc1nnc(NC(=O)c2ccc(S(=O)(=O)N3CCCc4ccccc43)cc2)o1 the results were NadD inh 11.4, ATG4B inhibitor -9.9, Mot1-301 SUMO -4.3, Calb FLC 91.6* and FAS-TE inh -2.3.
`CCc1ccc(CNC(=O)CCC(=O)N2Cc3cccc(OC)c3Oc3ncccc32)cc1` gave NadD inh 0.9, ATG4B inhibitor -4.3, Mot1-301 SUMO -14.8, Calb FLC 84.6* and FAS-TE inh -4.2.
For COc1ccc(S(=O)(=O)N(C(=O)c2ccncc2)c2ccc(OC(=O)c3ccncc3)cc2)cc1 the results were NadD inh 2.7, ATG4B inhibitor -13.9, Mot1-301 SUMO 309.0*, Calb FLC 4.0 and FAS-TE inh 0.7.
For C=CCNc1sc(C(=O)c2ccccc2)c(N)c1-c1nc2ccccc2s1 the results were NadD inh 12.2, ATG4B inhibitor 6.0, Mot1-301 SUMO -9.0, Calb FLC 44.4 and FAS-TE inh 8.3.
`C[C@H]1[C@H](C)CC[C@]2(C)CC[C@]3(C)C(=CC[C@@H]4[C@@]5(C)CC[C@@H](O)[C@](C)(C(=O)O)[C@@H]5CC[C@]43C)[C@H]12` gave Mot1-301 SUMO 43.2.
For CCOC(=O)N1CCN(Cc2ccc(O)c3ncccc23)CC1 the results were ATG4B inhibitor -1.9, Mot1-301 SUMO 273.5 and Calb FLC 82.4*.
`COc1ccc(CNc2nc(NC(C)=O)nn2-c2ccccc2)cc1` gave NadD inh 1.0, ATG4B inhibitor 3.1, Mot1-301 SUMO 1.5, Calb FLC 1.1 and FAS-TE inh -1.8.
For C[n+]1c2cc(N)ccc2cc2ccc(N)cc21 the results were NadD inh 32.8*, ATG4B inhibitor inactive and FAS-TE inh -149.9.
Cn1c(=O)c2cc(NC(=O)NCc3ccccc3)ccc2n1Cc1ccc(Cl)cc1 was read as NadD inh 1.2 and FAS-TE inh 2.2.
Cc1ccc(C(C)C)c(OCc2ccc(C(=O)N/N=C/c3cccc(O)c3O)cc2)c1 was read as NadD inh 19.2, ATG4B inhibitor 10.9, Mot1-301 SUMO 2.1, Calb FLC 87.3* and FAS-TE inh 13.9.
Screening CCOc1cccc(C(=O)Nc2ccc(N3CCCC3)cc2)c1 returned NadD inh 8.1, ATG4B inhibitor 3.0, Mot1-301 SUMO 24.7, Calb FLC -18.9 and FAS-TE inh 9.3.
`O=C(COC(=O)CCCSc1nc2ccccc2[nH]1)Nc1cccc(F)c1` gave NadD inh 0.2, ATG4B inhibitor -1.6, Mot1-301 SUMO 386.2, Calb FLC 11.1 and FAS-TE inh 5.1.
Screening CCOC(=O)c1cnc(-n2cc(C)cn2)nc1Nc1ccccc1OCC returned NadD inh 24.0, ATG4B inhibitor -4.0, Mot1-301 SUMO -17.1, Calb FLC 98.8* and FAS-TE inh 25.9.
For O=C(Cc1ccc(Br)cc1)NC1CCN(Cc2ccccc2)CC1 the results were NadD inh 1.5, ATG4B inhibitor -3.7, Mot1-301 SUMO 282.5*, Calb FLC 0.0 and FAS-TE inh -4.2.
CCCCCCCC(=O)N/N=C/c1ccc([N+](=O)[O-])o1 was read as NadD inh 0.2, ATG4B inhibitor -7.3, Mot1-301 SUMO -5.0, Calb FLC 101.3* and FAS-TE inh 31.9.
For CCCOC(c1ccccc1)(c1ccc(C(F)(F)F)cc1)C(Oc1nc(C)cc(C)n1)C(=O)O (configuration not stated) the results were NadD inh 17.5, ATG4B inhibitor 0.9, Mot1-301 SUMO 8.6, Calb FLC 79.5* and FAS-TE inh 6.3.
For C[C@@H]1CN([C@@H](C)CO)C(=O)CCCn2nncc2CO[C@@H]1CN(C)C(=O)Nc1ccnc(N2CCOCC2)c1 the results were NadD inh 4.3 and FAS-TE inh -5.9.
`COc1ccc(C(=O)N[C@H](C(=O)Nc2ccc(S(=O)(=O)N3CCOCC3)cc2)C(C)C)cc1` gave NadD inh -4.6, ATG4B inhibitor -2.1, Mot1-301 SUMO 338.9*, Calb FLC 4.7 and FAS-TE inh 1.5.
`COc1cc(/C=N\NC(=O)c2ccc(-c3ccccc3)cc2)ccc1OCC(N)=O` gave NadD inh -3.9, ATG4B inhibitor -0.4, Mot1-301 SUMO -15.4, Calb FLC 10.6 and FAS-TE inh -9.7.
Screening O=C1C=CC2=C3c4cc(O)c(O)cc4CC3(O)COC2=C1O (configuration not stated) returned NadD inh 47.6*, ATG4B inhibitor 4.1 and FAS-TE inh 4.0.
Screening COCCNC(=O)C1=C(N)C(C(=O)Nc2ccc(C)c(S(=O)(=O)N3CCCCC3)c2)SC1=Nc1ccc(C)cc1C (configuration not stated) returned NadD inh 49.6*, ATG4B inhibitor -2.3, Mot1-301 SUMO 9.5, Calb FLC 1.4 and FAS-TE inh 12.6.
`c1ccc2c(c1)CCN(c1ncnc3c1[nH]c1ccccc13)C2` gave NadD inh 2.0, ATG4B inhibitor 27.2, Mot1-301 SUMO -19.9, Calb FLC 92.4* and FAS-TE inh 8.8.
Screening COc1cc(-c2nnc(NC(=O)c3ccc(S(=O)(=O)N4CCOCC4)cc3)o2)cc(OC)c1OC returned Mot1-301 SUMO 0.9 and Calb FLC 90.4*.
